Experimental data: PubChem BioAssay (NCI)
Compounds without any hit were thinned out: in the full panel of roughly 83,000, 20% have a hit.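 Values shown are percent growth following 48 h exposure of cells in 96-well plates to a single concentration of compound; below 10 was considered active.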 Calls of active or inactive are those of the source.

Tests used:
Experiment in all cases: NCI-60 one-dose screen, 48 h (100 = growth as untreated, 0 = no growth, -100 = all killed)
Conditions in all cases: 10 µM unless noted
[1] = system: NCI-H23 lung
[2] = system: NCI-H226 lung
[3] = system: NCI-H322M lung
[4] = system: HOP-62 NSCLC
[5] = system: NCI-H460 lung
[6] = system: HOP-92 NSCLC
[7] = system: NCI-H522 lung
[8] = system: A549/ATCC NSCLC
[9] = system: 786-0 renal
[10] = system: COLO 205 colon

Row | Compound | growth [1] | growth [2] | growth [3] | growth [4] | growth [5] | growth [6] | growth [7] | growth [8] | growth [9] | growth [10]
1 | COc1ccc(Nc2ccnc3cc(Cl)ccc23)cc1CN(CCCl)CCCl | -46.7% (active) | 22.9% (inactive) | -34% (active) | -38.8% (active) | -18.2% (active) | -39% (active) | -47.6% (active) | 1.03% (active) | -53.3% (active) | -37.1% (active)
2 | NC(=O)CNc1ccc([As]=[As]c2ccc(NCC(N)=O)cc2)cc1 (stereo not drawn) | 62.2% (inactive) | 49.4% (inactive) | 83.5% (inactive) | 94% (inactive) | 83.2% (inactive) | 63.6% (inactive) | 2.53% (active) | 81% (inactive) | 29.7% (inactive) | 76.8% (inactive)
3 | CCCCCCCCCCCCCCCCCCOc1ccccc1COP(=O)(O)OOCC[N+](C)(C)C | 1.55% (active) | 42% (inactive) | 87.6% (inactive) | 3.04% (active) | 37.1% (inactive) | -27.7% (active) | 21% (inactive) | 35.1% (inactive) | 9.57% (active) | -30.3% (active)
4 | CC(=O)O[C@H](C[C@H](C(C)C)N(C)C(=O)[C@@H](NC(=O)[C@H]1CCCCN1C)C(C)C)c1cccc(C(=O)N[C@@H](Cc2ccccc2)C[C@H](C)C(=O)O)n1 | 32.6% (inactive) | 61.6% (inactive) | 40.7% (inactive) | 23% (inactive) | 4.27% (active) | 54.5% (inactive) | -12.7% (active) | 8.55% (active) | 13.6% (inactive) | -64% (active)
5 | C1CCC([PH+](C2CCCCC2)C2CCCCC2[PH+](C2CCCCC2)C2CCCCC2)CC1.[Au].[CH-]1CCCCC1CC1CCCC[N-]1 (stereo not drawn) | -46.3% (active) | -50.6% (active) | -42% (active) | -30.6% (active) | -56.4% (active) | -34.4% (active) | -40.7% (active) | -44.4% (active) | -89.6% (active) | -47.7% (active)
6 | Clc1cccc(NCOOC2(OOCNc3cccc(Cl)c3)CCCCCC2)c1 | 69% (inactive) | 102% (inactive) | 96.2% (inactive) | 87.4% (inactive) | 102% (inactive) | 57.5% (inactive) | 81.6% (inactive) | 92.8% (inactive) | 47.3% (inactive) | 113% (inactive)
7 | Clc1cc(N2CC2)nc(N2CC2)n1 | 56% (inactive) | 81.4% (inactive) | 103% (inactive) | 63.9% (inactive) | 23.6% (inactive) | 68.4% (inactive) | 67.2% (inactive) | 62.3% (inactive) | 76.1% (inactive) | 81.3% (inactive)
8 | O=C1C(N2CC2)=C(N2CC2)C(=O)C(N2CC2)=C1N1CC1 | -70% (active) | -63.6% (active) | 3.77% (active) | -17% (active) | -30.9% (active) | 41.4% (inactive) | -53.3% (active) | 6.45% (active) | -76.2% (active) | -100% (active)
9 | O=C(O)C1C(C(=O)O)C2(Cl)C(Cl)=C(Cl)C1(Cl)C2(Cl)Cl.[Hg] (stereo not drawn) | 90.7% (inactive) | 106% (inactive) | 107% (inactive) | 103% (inactive) | 98.8% (inactive) | 127% (inactive) | -50.2% (active) | 85% (inactive) | 88% (inactive) | 103% (inactive)
10 | CN1CC(CNC(=O)OCc2ccccc2)CC2c3cccc4c3c(cn4C)CC21 (stereo not drawn) | 71.6% (inactive) | 78% (inactive) | 82.9% (inactive) | 35.2% (inactive) | 40.4% (inactive) | 29.5% (inactive) | 60.5% (inactive) | 45.5% (inactive) | 42.8% (inactive) | -72.5% (active)
11 | O=[N+]([O-])c1cc(I)cc([N+](=O)[O-])c1 | 95.9% (inactive) | 115% (inactive) | 111% (inactive) | 133% (inactive) | 111% (inactive) | 131% (inactive) | 85.5% (inactive) | 99.5% (inactive) | 112% (inactive) | 111% (inactive)
12 | COc1cc([C@@H]2c3cc4c(cc3[C@H](OC(C)=O)[C@H]3COC(=O)[C@H]23)OCO4)cc(OC)c1OC | 25% (inactive) | 76.4% (inactive) | 42.7% (inactive) | 37.8% (inactive) | 9.09% (active) | 32.8% (inactive) | -4.13% (active) | 19.5% (inactive) | 20.5% (inactive) | -27.9% (active)
13 | O=C1CCC2(O)[C@@H]3Cc4ccc(O)c5c4[C@]2(CCN3Cc2ccoc2)C1O5 (stereo partly drawn) | 96.7% (inactive) | 89.4% (inactive) | 110% (inactive) | 106% (inactive) | 103% (inactive) | 100% (inactive) | 95.4% (inactive) | 102% (inactive) | 103% (inactive) | 105% (inactive)
14 | C=CCCCN=C=S | 82% (inactive) | 94.9% (inactive) | 80.7% (inactive) | 76.1% (inactive) | 47.9% (inactive) | 92% (inactive) | 38% (inactive) | 75.2% (inactive) | 93.4% (inactive) | 91.2% (inactive)
15 | C/C(=C\c1cc(C(F)(F)F)nn1CCNC(=O)OC(C)(C)C)[C@@H]1C[C@@H]2O[C@]2(C)CCC[C@H](C)[C@H](O)[C@@H](C)C(=O)C(C)(C)[C@@H](O)CC(=O)O1 | 59.2% (inactive) | 77.4% (inactive) | 72.3% (inactive) | 78.8% (inactive) | 30.5% (inactive) | 66.4% (inactive) | 63.5% (inactive) | 54.3% (inactive) | 67.8% (inactive) | 30.6% (inactive)
16 | O=[As](O)(O)c1ccccc1[As](=O)(O)O | 99.9% (inactive) | 112% (inactive) | 121% (inactive) | 110% (inactive) | 116% (inactive) | 95.9% (inactive) | 106% (inactive) | 91.8% (inactive) | 119% (inactive) | 111% (inactive)
17 | CCCCCCC(=O)NC1=C(N2CC2)C(=O)C(NC(=O)CCCCCC)=C(N2CC2)C1=O | 33.6% (inactive) | 75% (inactive) | 79.5% (inactive) | 47.2% (inactive) | 24% (inactive) | 65.3% (inactive) | 39.2% (inactive) | 42.3% (inactive) | 33.6% (inactive) | 3.58% (active)
18 | C[Se]C(=O)c1ccccc1OC(C)=O | 53.9% (inactive) | 6.57% (active) | 91.4% (inactive) | 48.9% (inactive) | 37.5% (inactive) | 38.4% (inactive) | 63.8% (inactive) | 59.2% (inactive) | 79.4% (inactive) | 111% (inactive)
19 | O=C(CCCCCCC(=O)Nc1ccc(N(CCCl)CCCl)cc1)NO | 29.2% (inactive) | 59.4% (inactive) | 69.4% (inactive) | 23.8% (inactive) | 14.5% (inactive) | 17.4% (inactive) | 23.8% (inactive) | 27.4% (inactive) | 22.9% (inactive) | 29.5% (inactive)
20 | Cc1ccc(S(=O)(=O)F)cc1C(=O)O | 96.5% (inactive) | 95.8% (inactive) | 77.6% (inactive) | 97.7% (inactive) | 111% (inactive) | 118% (inactive) | 85.8% (inactive) | 98.3% (inactive) |  | 103% (inactive)
21 | COc1ccc2nc(NC(=O)COc3cc(/C=C\c4cc(OC)c(OC)c(OC)c4)ccc3OC)sc2c1 | 32.1% (inactive) | 40.1% (inactive) | 25.3% (inactive) | 45% (inactive) | 4.25% (active) | 50.9% (inactive) | -19.7% (active) |  | 61% (inactive) | 26% (inactive)
22 | COC1=CC(=O)O[C@@H](/C=C/c2ccc3c(c2)OCO3)C1 | 117% (inactive) | 92.8% (inactive) | 97.5% (inactive) | 112% (inactive) | 118% (inactive) | 60.9% (inactive) | 98.3% (inactive) |  | 112% (inactive) | 125% (inactive)
23 | O=C(c1cccc(O)c1O)c1cn(Cc2ccc(F)cc2)c2cccc(O)c12 | 47.8% (inactive) | 61.5% (inactive) | 37.9% (inactive) | 31% (inactive) | 11.4% (inactive) | -9.9% (active) | -36.5% (active) |  | 31.2% (inactive) | 50.3% (inactive)
24 | CC(=O)OC[C@]1(C)C=C2C(=O)[C@](C)(O)C3(CC3)C(C)=C2[C@H]1O | -35.5% (active) | -15% (active) | -23.1% (active) | -29.4% (active) | -37.4% (active) | -25.8% (active) | -52.5% (active) |  | -46.2% (active) | -33.5% (active)
25 | O=C1C(Cl)=C(N2CCOCC2)C(=O)c2ccccc21 | 85.2% (inactive) | 104% (inactive) | 122% (inactive) | 105% (inactive) | 101% (inactive) | -75.2% (active) | 75.1% (inactive) |  | 111% (inactive) | 106% (inactive)
26 | Fc1c[c-]c(-c2ccccn2)c(F)c1.[CH3-].[Pt+2].c1ccc([PH+](c2ccccc2)c2ccccn2)cc1 | 0.331% (active) | -53.6% (active) | 19.4% (inactive) | 22.3% (inactive) | 3.22% (active) | -25.6% (active) | -37.9% (active) | 11.5% (inactive) | -1.65% (active) | -31.5% (active)
27 | C=CCn1cc(C=C2C(=O)N(C)C(=O)N(C)C2=O)c2ccccc21 | 84.4% (inactive) | -47.6% (active) | 87.8% (inactive) | 97% (inactive) | 56% (inactive) | 91.2% (inactive) | 105% (inactive) |  | 101% (inactive) | 116% (inactive)
